Laboratory results: PubChem BioAssay (NCI)
The panel holds about 83,000 compounds, 20% with a hit somewhere; the sample as a whole holds those more often.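 A percent growth of 40 corresponds to 60% growth inhibition; 0 means no net growth; -100 means all cells died. Active threshold: below 10.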 Active and inactive are the calls of the source.

Experiments:
Experiment in all cases: NCI-60 one-dose screen, 48 h (100 = growth as untreated, 0 = no growth, -100 = all killed)
Settings in all cases: 10 µM unless noted
SR leukemia = tested on: SR leukemia
RPMI-8226 leukemia = tested on: RPMI-8226 leukemia
OVCAR-8 ovarian = tested on: OVCAR-8 ovarian
OVCAR-5 ovarian = tested on: OVCAR-5 ovarian
OVCAR-4 ovarian = tested on: OVCAR-4 ovarian
SK-OV-3 ovarian = tested on: SK-OV-3 ovarian
IGROV1 ovarian = tested on: IGROV1 ovarian
HS 578T breast = tested on: HS 578T breast
NCI/ADR-RES ovarian = tested on: NCI/ADR-RES ovarian
T-47D breast = tested on: T-47D breast
BT-549 breast = tested on: BT-549 breast
MDA-MB-435 melanoma = tested on: MDA-MB-435 melanoma
SW-620 colon = tested on: SW-620 colon
MCF7 breast = tested on: MCF7 breast
HCT-116 colon = tested on: HCT-116 colon
HCC-2998 colon = tested on: HCC-2998 colon
KM12 colon = tested on: KM12 colon

Measured: growth

COc1ccc2[nH]cc(-c3nn4cc(-c5ccncc5)nc4s3)c2c1
inactive: SR leukemia 61.5% | RPMI-8226 leukemia 43.8% | OVCAR-8 ovarian 52% | OVCAR-5 ovarian 107% | OVCAR-4 ovarian 71.1% | SK-OV-3 ovarian 88.3% | IGROV1 ovarian 41.4% | HS 578T breast 87.5% | NCI/ADR-RES ovarian 48.9% | BT-549 breast 74.8% | MDA-MB-435 melanoma 90.2% | SW-620 colon 66.3% | MCF7 breast 11.2% | HCT-116 colon 52.8% | HCC-2998 colon 81.4% | KM12 colon 64.1%
active: T-47D breast 7.81%

COCCOc1ccc2ncc(C#Cc3cncc(C(=O)Nc4ccc(CN5CCN(C)CC5)c(C(F)(F)F)c4)c3)n2n1
active: SR leukemia 0.746% | IGROV1 ovarian 9.76% | HS 578T breast -13.3% | NCI/ADR-RES ovarian 3.81% | BT-549 breast 0.139% | SW-620 colon -34% | MCF7 breast -59.8% | HCT-116 colon -86.7% | KM12 colon 0.84%
inactive: RPMI-8226 leukemia 23.4% | OVCAR-8 ovarian 24.4% | OVCAR-5 ovarian 21.8% | OVCAR-4 ovarian 43.2% | SK-OV-3 ovarian 24% | T-47D breast 59.6% | MDA-MB-435 melanoma 11.5% | HCC-2998 colon 33.6%

Fc1cccc(Cl)c1/C=N/Nc1nc(N/N=C/c2c(F)cccc2Cl)nc(N2CCCCC2)n1
inactive: SR leukemia 16.1% | OVCAR-8 ovarian 25.8% | OVCAR-5 ovarian 27.8% | OVCAR-4 ovarian 21% | SK-OV-3 ovarian 39.1% | IGROV1 ovarian 17.7% | HS 578T breast 33.3% | NCI/ADR-RES ovarian 15.2% | T-47D breast 11% | BT-549 breast 68.4% | SW-620 colon 17.2% | HCT-116 colon 19.5% | HCC-2998 colon 24.4% | KM12 colon 10.8%
active: RPMI-8226 leukemia 3.27% | MDA-MB-435 melanoma 3.75% | MCF7 breast 3.1%

CN1CCN(c2ccc(Nc3nc(NCCNS(=O)(=O)c4ccc5ccccc5c4)c4sccc4n3)cc2)CC1
active: SR leukemia -21.3%
inactive: RPMI-8226 leukemia 49.8% | OVCAR-8 ovarian 60.3% | OVCAR-5 ovarian 90.1% | OVCAR-4 ovarian 82.3% | SK-OV-3 ovarian 128% | IGROV1 ovarian 82.3% | HS 578T breast 75% | NCI/ADR-RES ovarian 90.3% | T-47D breast 55.2% | BT-549 breast 86.7% | MDA-MB-435 melanoma 53.7% | SW-620 colon 35.2% | HCT-116 colon 14.7% | HCC-2998 colon 72.3% | KM12 colon 86.7%

COc1ccccc1/C=C/C(=O)c1nnn(-c2ccc(F)cc2)c1C
active: MCF7 breast 7.51%
inactive: SR leukemia 13.2% | RPMI-8226 leukemia 20.9% | OVCAR-8 ovarian 44.9% | OVCAR-5 ovarian 89.5% | OVCAR-4 ovarian 59.2% | SK-OV-3 ovarian 95.8% | IGROV1 ovarian 45.6% | HS 578T breast 78.3% | NCI/ADR-RES ovarian 34.3% | T-47D breast 54.9% | BT-549 breast 62% | MDA-MB-435 melanoma 23.4% | SW-620 colon 19.9% | HCT-116 colon 10.7% | HCC-2998 colon 81.3% | KM12 colon 32.6%

CCc1cc2c(cc1Cl)nc1c(=O)[nH]c(=O)nc-1n2CCOCC(C)C
active: MDA-MB-435 melanoma 3.04%
inactive: SR leukemia 22.7% | RPMI-8226 leukemia 66.6% | OVCAR-8 ovarian 59.2% | OVCAR-5 ovarian 120% | OVCAR-4 ovarian 44.1% | SK-OV-3 ovarian 111% | IGROV1 ovarian 58.6% | HS 578T breast 98.2% | NCI/ADR-RES ovarian 74.1% | T-47D breast 75.2% | BT-549 breast 94% | SW-620 colon 70.2% | MCF7 breast 39.5% | HCT-116 colon 37.9% | HCC-2998 colon 80.3% | KM12 colon 74.3%

NS(=O)(=O)c1ccc(Nc2nc(N/N=C/c3ccc4c(c3)OCO4)nc(Nc3ccccc3)n2)cc1
inactive: SR leukemia 20% | RPMI-8226 leukemia 54.3% | OVCAR-8 ovarian 49.7% | OVCAR-5 ovarian 90.8% | OVCAR-4 ovarian 55.5% | SK-OV-3 ovarian 65.7% | IGROV1 ovarian 36.6% | HS 578T breast 52% | NCI/ADR-RES ovarian 90.9% | T-47D breast 54.7% | BT-549 breast 76.7% | MDA-MB-435 melanoma 59.2% | SW-620 colon 49.8% | MCF7 breast 18.7% | HCT-116 colon 36.7% | HCC-2998 colon 23.2% | KM12 colon 70.4%

COc1ccc(/C(=N\NC(N)=S)c2ccc(Cl)cc2)cc1OC
active: HS 578T breast 3.4% | NCI/ADR-RES ovarian 7.07% | MDA-MB-435 melanoma -35.1%
inactive: SR leukemia 29.3% | RPMI-8226 leukemia 45.6% | OVCAR-8 ovarian 37.8% | OVCAR-5 ovarian 51.2% | OVCAR-4 ovarian 60.6% | SK-OV-3 ovarian 18.3% | IGROV1 ovarian 30.3% | T-47D breast 18.1% | BT-549 breast 14.2% | SW-620 colon 15.9% | MCF7 breast 14.4% | HCT-116 colon 14.9% | HCC-2998 colon 52.6% | KM12 colon 19.4%

O=C(Nc1ccc(Cl)c(C(F)(F)F)c1)Nc1ccc2oc(=O)ccc2c1
active: RPMI-8226 leukemia -1.56% | T-47D breast 8.73%
inactive: SR leukemia 45.6% | OVCAR-8 ovarian 43.4% | OVCAR-5 ovarian 75.6% | OVCAR-4 ovarian 43.3% | SK-OV-3 ovarian 81% | IGROV1 ovarian 30.7% | HS 578T breast 83.1% | NCI/ADR-RES ovarian 19.6% | BT-549 breast 78.7% | MDA-MB-435 melanoma 50.3% | SW-620 colon 37.3% | MCF7 breast 11.9% | HCT-116 colon 15.7% | HCC-2998 colon 29.2% | KM12 colon 19.6%

O=C(CCCCCCN1CC(=O)N2[C@@H](c3ccccc3Br)c3[nH]c4ccccc4c3C[C@H]2C1=O)NO
inactive: SR leukemia 14% | RPMI-8226 leukemia 12% | OVCAR-8 ovarian 34.1% | OVCAR-5 ovarian 50.9% | OVCAR-4 ovarian 88.1% | SK-OV-3 ovarian 75.5% | IGROV1 ovarian 48.3% | HS 578T breast 59.6% | NCI/ADR-RES ovarian 83.7% | T-47D breast 19.2% | BT-549 breast 87.1% | MDA-MB-435 melanoma 27.8% | SW-620 colon 24.7% | MCF7 breast 21.4% | HCT-116 colon 12.7% | HCC-2998 colon 56.9% | KM12 colon 73%

O=c1c2cc(-c3ccc(F)cc3F)ccc2n(O)c(=O)n1-c1cccc(C(F)(F)F)c1
inactive: OVCAR-8 ovarian 12% | OVCAR-5 ovarian 42.3% | OVCAR-4 ovarian 31.7% | IGROV1 ovarian 21.2% | SW-620 colon 16.3%
active: SR leukemia -0.936% | RPMI-8226 leukemia -19.1% | SK-OV-3 ovarian -14.5% | HS 578T breast -0.801% | NCI/ADR-RES ovarian 3.16% | T-47D breast -15.9% | BT-549 breast -3.54% | MDA-MB-435 melanoma 1.71% | MCF7 breast 1.33% | HCT-116 colon 1.93% | HCC-2998 colon 9.79% | KM12 colon 7.94%

COc1ccc(/C=N/NC(=O)c2c(N)nn(C)c2Nc2ccccc2)cc1
active: MDA-MB-435 melanoma -31%
inactive: SR leukemia 18.9% | RPMI-8226 leukemia 61.6% | OVCAR-8 ovarian 70.8% | OVCAR-5 ovarian 76.9% | OVCAR-4 ovarian 87% | SK-OV-3 ovarian 49.6% | IGROV1 ovarian 39.6% | HS 578T breast 38.1% | NCI/ADR-RES ovarian 33% | T-47D breast 42.4% | SW-620 colon 16% | HCT-116 colon 15% | HCC-2998 colon 59.2% | KM12 colon 27.8%

NC(=O)n1c(=O)n(-c2cccc(C(F)(F)F)c2)c(=O)c2cc(-c3ccc(F)cc3F)ccc21
active: SR leukemia 4.71% | RPMI-8226 leukemia -30.6% | OVCAR-8 ovarian 8.4% | SK-OV-3 ovarian -12.9% | HS 578T breast -6.46% | NCI/ADR-RES ovarian 2.36% | T-47D breast -14% | MDA-MB-435 melanoma 0.406% | MCF7 breast 0.6% | HCT-116 colon 2.24%
inactive: OVCAR-5 ovarian 43.7% | OVCAR-4 ovarian 28.4% | IGROV1 ovarian 14.8% | SW-620 colon 14.1% | HCC-2998 colon 10.7%

Brc1ccc(-c2cc(-c3ccc4c(c3)OC=CO4)n[nH]2)s1
inactive: SR leukemia 54.7% | RPMI-8226 leukemia 93.6% | OVCAR-8 ovarian 96.4% | OVCAR-5 ovarian 105% | OVCAR-4 ovarian 88% | SK-OV-3 ovarian 88.1% | IGROV1 ovarian 81% | HS 578T breast 92.2% | NCI/ADR-RES ovarian 76.8% | T-47D breast 48.5% | BT-549 breast 91.3% | MDA-MB-435 melanoma 15.3% | HCT-116 colon 91.5% | HCC-2998 colon 84.5% | KM12 colon 58.6%

CN(C)CC(=O)Nc1nc(-c2cccc(NS(=O)(=O)c3cccc4c(N(C)C)cccc34)c2)cs1
inactive: SR leukemia 74.9% | RPMI-8226 leukemia 60.6% | OVCAR-8 ovarian 82.6% | OVCAR-5 ovarian 105% | OVCAR-4 ovarian 87.1% | SK-OV-3 ovarian 107% | IGROV1 ovarian 90.7% | HS 578T breast 90.6% | NCI/ADR-RES ovarian 76.8% | T-47D breast 56.9% | MDA-MB-435 melanoma 99% | SW-620 colon 105% | HCT-116 colon 80.1% | HCC-2998 colon 85.8% | KM12 colon 94.1%

CC[C@H](CC[C@@H](C)[C@H]1CC[C@H]2[C@@H]3CC(=O)C4=CC(=O)/C(=C/c5ccc([N+](=O)[O-])cc5)C[C@]4(C)[C@H]3CC[C@]12C)C(C)C
inactive: SR leukemia 84.3% | RPMI-8226 leukemia 83.5% | OVCAR-8 ovarian 100% | OVCAR-5 ovarian 105% | OVCAR-4 ovarian 108% | SK-OV-3 ovarian 124% | IGROV1 ovarian 111% | HS 578T breast 119% | NCI/ADR-RES ovarian 106% | T-47D breast 89.1% | MDA-MB-435 melanoma 94.4% | SW-620 colon 110% | MCF7 breast 84.8% | HCT-116 colon 86.5% | HCC-2998 colon 105% | KM12 colon 100%

COc1ccc(/C=N\NC(=O)c2cnn(CC(O)c3ccccc3)c2N)cc1OCc1ccc(Cl)cc1 (centres undefined)
inactive: SR leukemia 65.8% | RPMI-8226 leukemia 65.5% | OVCAR-8 ovarian 74% | OVCAR-5 ovarian 79.9% | OVCAR-4 ovarian 74.1% | SK-OV-3 ovarian 93.8% | IGROV1 ovarian 91.9% | HS 578T breast 43.2% | NCI/ADR-RES ovarian 72.2% | T-47D breast 56.9% | BT-549 breast 109% | MDA-MB-435 melanoma 78.7% | SW-620 colon 64.5% | HCT-116 colon 49.4% | HCC-2998 colon 108% | KM12 colon 75%

Cc1ccc(S(=O)(=O)c2nc(-c3ccc(F)cc3)oc2S(C)(=O)=O)cc1
inactive: RPMI-8226 leukemia 31.7% | OVCAR-8 ovarian 86.9% | OVCAR-5 ovarian 95.2% | OVCAR-4 ovarian 92.1% | SK-OV-3 ovarian 100% | IGROV1 ovarian 45.2% | HS 578T breast 90.6% | NCI/ADR-RES ovarian 92% | T-47D breast 60.8% | MDA-MB-435 melanoma 77.2% | MCF7 breast 33.6% | HCT-116 colon 36.3% | HCC-2998 colon 102% | KM12 colon 103%
active: SR leukemia 8.12% | SW-620 colon -66.3%
